Shiga toxin inh: inhibitors of Shiga toxin in Vero cells | inhibition, % at 38.7 µM | hit rate 9.2% among 290,000 | AID 2315 | Vero cells, Shiga toxin protein synthesis inhibition reporter; in the data active = inhibition mostly above about 28%, no sharp cut-off; inactive = mostly below about 43%; note: 0% is about no effect
Sm TGR block: S. mansoni TGR enzyme inhibition; Q962Y6; purified TGR, DTNB reduction, TNB absorbance 405 nm; Potency, µM (titrated, usually from 114 µM), for the others: at the top dose activity change, negative = inhibition, usual class: inhibitors; hit rate 3% among 360,000; AID 485364; active = well fitted inhibition curve with a large enough effect; inconclusive = small, poorly fitted or top-dose-only effect; inactive = no such curve, though single readings can be large or run the other way; note: potency is the fitted concentration of half-maximal effect; % is set by controls: 0 for no effect and ±100 for the full control effect; nearly all actives have a fitted effect of over 60% in size
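First, TGR (20 nM dispensed) and NADPH were mixed with compound. Second, a 15 min room-temperature incubation followed. Third, further NADPH and then DTNB were added to start the reaction. Finally, TNB absorbance was monitored kinetically.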
CHX counter: counter-screen hit for Shiga toxin inhibitors, cycloheximide. cell reporter, cycloheximide protein synthesis inhibition counterscreen. max response, %. hit rate 12% among 300,000; in the data active = max response mostly above about 13%, no sharp cut-off; inactive = mostly below about 14%; note: read at 38.3 µM for the half of the compounds with a filed dose; 0% is about no effect
FMDV inh: antivirals against foot and mouth disease virus; FMDV antiviral cell-based qHTS; Potency, µM (titrated, usually from 57.9 µM), for the others: at the top dose activity change, negative = inhibition, hits mostly inhibitors; hit rate 1.2% among 410,000; AID 1159524; calls by dose curve; tested in HEK293T cells; note: read-out not given here; potency is the fitted concentration of half-maximal effect; % is set by controls: 0 for no effect and ±100 for the full control effect; nearly all actives have a fitted effect of over 45% in size
* = called active by the depositor; ? = inconclusive; nt = not tested or not shown; [ ] = remark or other dose. Hits are enriched below; roughly 12% of the tested compounds scored in any of these assays.

SMILES	Shiga toxin inh	Sm TGR block	CHX counter	FMDV inh
O=C(O)c1ccccc1C(=O)NCc1ccc(F)cc1	-12.7	0.0%	-1.7	17.8%
CC(=O)C(=O)O	16.1	nt	-2.5	nt
O=C(c1cc2nc(-c3cccs3)cc(C(F)(F)Cl)n2n1)N1CCCc2ccccc21	47.3	0.0%	14.2	nt
Cc1ccc2nc(N3CCC(C(=O)N4CCC5(CC4)OCCO5)CC3)sc2c1	79.3*	2.7%	40.1*	-14.5%
O=c1[nH]c2ccccc2n1CCCSCCCn1c(=O)[nH]c2ccccc21	16.3	1.6%	-0.3	20µM*
COc1ccccc1N1C(=N)S/C(=C\c2ccc(-c3ccccc3C(=O)O)o2)C1=O	-5.8	20µM*	1.1	-11.3%
O=C(Nc1ccccc1)C1CCCCC1	5.3	8.1%	6.5	-8.5%
Cc1ccc(-n2nnnc2CNC(=O)C(C)(C)C)cc1C	nt	1.5%	nt	-10.1%
Cc1nc(C(=O)N2CCc3c([nH]c4ccccc34)C2c2cc(F)ccc2F)cs1 (centres undefined)	39.9*	6.3%	24.1*	10.9%
CSc1nsc(/C=C/Nc2ccc(F)cc2)c1C#N	37.6	-14.5%	10.0	60.8%
CCCCN1CCC2C=CCC(C(=O)O)C2C1=O (centres undefined)	2.1	nt	-7.3	nt
COc1cccc(/C=N/NC(=O)c2[nH]c(C)c(C(=O)N/N=C/c3cccc(OC)c3O)c2C)c1O	111.7	8.0%	39.6*	32.0%
C#CCOCCOCCOCCNc1nc(N2CCN(C(=O)CCCCCCCCCCNC(=O)[C@H](CO)n3cc(CCCCCN)nn3)CC2)nc(N2CCN(C(=O)CCCCCCCCCCNC(=O)[C@H](CCCN=C(N)N)n3cc(C[C@@H](C)CC)nn3)CC2)n1	nt	44.7µM*	nt	nt
C=C(Cl)COc1ccc2c(CC)cc(=O)oc2c1	-19.4	-9.8%	1.2	nt
CCCc1cc(=O)oc2c3c(ccc12)OCN(Cc1ccc(OC)cc1)C3	-3.7	1.7%	-1.9	0.3%
CC(C)CCNC(=O)C1CCC(Cn2c(=O)c3sccc3n(CC(=O)NC(C)C)c2=O)CC1 (centres undefined)	nt	10.3%	nt	4.1%
O=C(NNC(=O)c1ccccc1C(=O)O)c1ccc(O)cc1	96.3	nt	23.5*	2.1%
CCOC(=O)C1CCN(c2c(N3CCCC(C(=O)OCC)C3)c(=O)c2=O)CC1 (centres undefined)	-1.7	-1.1%	-4.6	-0.4%
Cc1ccc(-c2nn(-c3ccc(F)cc3F)c3c2cnc2ccc(F)cc23)cc1	nt	3.7%	nt	?
COc1ccc(CNc2ccccc2)cc1Br	14.6	-0.3%	11.4	nt
COC(=O)c1ccc(CO/N=C2\CCCc3nonc32)cc1	53.3	4.5%	44.0*	59.0%
Cc1ccc(C(=O)NCc2ccc3c(c2)CCN3C(=O)c2ccc(C)cc2)cc1	nt	4.4%	nt	-15.3%
Cc1cccc(C)c1OCC(O)Cn1nnc2ccccc21 (centres undefined)	7.0	1.1%	15.9*	?
Cn1c(CCN2CCN(c3ccccn3)CC2)nc2cc(NC(=O)COc3ccccc3)ccc21	-2.9	-11.9%	10.0	?
Cc1cc(=O)oc2cc(OCC3CC(c4ccccc4)=NO3)ccc12 (centres undefined)	53.3*	7.8%	21.3*	9.2%
SMILES	Shiga toxin inh	Sm TGR block	CHX counter	FMDV inh
CC(C)(C)c1ccc(Oc2ccc(NC(=O)c3ccco3)cn2)cc1	26.8	4.0%	-2.6	?
Cc1cc(C)cc(C(=O)Nc2ccc(-c3cn4cccnc4n3)cc2)c1	nt	6.3%	nt	-29.4%
Cc1ccc(C(=O)c2oc3ccccc3c2NC(=O)c2nc(S(C)(=O)=O)ncc2Cl)cc1F	nt	-13.2%	nt	-5.7%
CCOC(=O)c1csc(NC(=O)c2cccs2)n1	102.8*	-14.0%	33.0*	27.9%
N#C/C(=C\c1c(Oc2ccc(F)cc2)nc2ccccn2c1=O)c1nc2ccccc2s1	nt	-1.2%	nt	-12.2%
COc1ccc(C(=O)Nc2ccccc2C(=O)N/N=C/c2cccc3ccccc23)cc1	119.2*	-18.2%	31.0*	0.316µM*
Cn1ccc2cc(-c3ccc4ncnc(NCc5cccc(F)c5)c4c3)ccc21	nt	1.8%	nt	nt
COc1ccc(-c2cc3ccccc3[nH]2)cc1	99.7*	-4.3%	41.6*	37.6%
CS(=O)c1ccc(-c2nc(-c3ccc(F)cc3)c(-c3ccncc3)[nH]2)cc1 (centres undefined)	nt	nt	nt	-12.5%
Cc1ccc(C)c(-c2csc(Nc3ncccn3)n2)c1	12.2	-6.8%	-0.6	9.0%
CSc1ccccc1NC(=O)CN(C)Cc1c(O)ccc2ccccc12	-1.3	0.794µM*	-5.6	3.2%
COCCNC(=O)c1ccc2c3n(nc2c1)-c1ccc(Cl)cc1CO3	44.1*	-0.2%	7.5*	29.9%
N#C/C(=C\c1ccc(-c2ccccc2[N+](=O)[O-])o1)C(=O)N1CCOCC1	8.7	-6.1%	-0.1	14.9%
CCCS(=O)(=O)N1CC(=O)N(c2ccccc2F)C(C)(C(=O)NC2CCCCCC2)C1 (centres undefined)	nt	2.9%	nt	16.9%
CCN(CC)c1ccc(NC(=O)c2ccccc2F)cc1	71.2*	2.8%	37.8*	18.6%
COc1cc(OC)c(OC)cc1/C=C1/Cc2ccccc2C1=O	-6.3	-16.6%	-4.9	-2.1%
CN(C)c1ccc(C(CNS(=O)(=O)c2ccc3ccccc3c2)c2c[nH]c3ccccc23)cc1 (centres undefined)	27.4	-9.2%	22.6*	62.8%
O=C(Nc1ccccc1O)c1ccc(Cl)cc1	95.4*	-4.6%	42.0*	23.6%
CCCn1c(NC(=S)Nc2ccccc2)nc2ccccc21	-12.9	-11.8%	-0.5	21.9%
CCOC(=O)C1CCCN(CC(=O)c2ccc(F)cc2)C1 (centres undefined)	3.7	17.8µM*	-1.2	16.6%
Cc1ccc(N2C(=O)CC(SCC(=O)Nc3ccc(S(N)(=O)=O)cc3)C2=O)cc1 (centres undefined)	154.4*	-17.3%	63.7*	3.8%
COc1cccc(S(=O)(=O)Nc2ccc3c(c2)OCCO3)c1	51.7*	-14.5%	36.7*	-21.6%
O=C(NCC1CCCO1)c1cc(-c2ccccc2F)no1 (centres undefined)	91.0*	-4.4%	29.1*	87.4%
O=C(C1CCC(Cn2c(=O)c3sccc3n(Cc3ccccc3)c2=O)CC1)N1CCOCC1 (centres undefined)	nt	1.5%	nt	-23.2%
CN(C)CCSc1nc(O)c(-c2ccccc2)c(=O)n1-c1ccccc1	-8.9	7.2%	2.0	-9.6%
SMILES	Shiga toxin inh	Sm TGR block	CHX counter	FMDV inh
NC(=S)N/N=C\c1ccc(-c2cccc(Cl)c2Cl)o1	28.6	0.0%	23.7	3.7%
COc1ccc2ccc(O)c(CN3CCN(S(=O)(=O)c4cc([N+](=O)[O-])ccc4C)CC3)c2c1	nt	1.58µM*	nt	?
COc1ccc(/C=C/C(=O)Nc2ccccc2F)cc1S(=O)(=O)N1CCOCC1	nt	nt	nt	25.1µM*
CC(=O)NN1C(=O)c2ccccc2NC1c1ccc([N+](=O)[O-])o1 (centres undefined)	31.6	39.8µM*	14.5	-18.6%
O=C(NCC(c1cccnc1)N1CCc2ccccc21)C(=O)Nc1ccccc1F (centres undefined)	nt	-0.4%	nt	-17.7%
COc1ccc(CCNC(=O)CCn2c(=O)c3ccccc3n(Cc3ccccc3)c2=O)cc1OC	nt	0.0%	nt	-5.4%
Cc1cccc(C(=O)N/N=C/c2ccncc2)c1	5.7	5.3%	14.0*	8.7%
CC1CC1C(=O)OCc1cc(=O)n2cc(Br)ccc2n1 (centres undefined)	117.4	-5.8%	28.6*	-12.0%
Cc1ccc(SCC(=O)Nc2ccc(N3CCOCC3)cc2)cc1	-0.7	nt	-0.7	5.1%
Cn1nccc1C(=O)NC(=S)Nc1sc2c(c1C#N)CCCCC2	33.9	0.0%	17.3	35.8%
CC(=O)c1sc(NC(=O)CCOc2ccccc2)nc1C	77.0*	-14.8%	33.9*	37.7%
C=CCNC(=O)C1CCN(c2nc(C)cc(-c3ccccc3)n2)CC1	131.6*	0.0%	35.6*	37.8%
Cc1ccc(C)c(NC(=O)c2cnn3ccccc23)c1	66.4	-35.2%	14.0*	27.7%
O=C(CCN1CCCCC1c1cccnc1)NCc1ccccc1 (centres undefined)	10.6	35.5µM*	-0.7	2.5%

Source: PubChem BioAssay (National Center for Advancing Translational Sciences (NCATS))
